# Bioassay records as filed in PubChem.
# Shown are actives, neighbours in structure and some others; about 3.1% of the full set was active somewhere.
# Vif-APOBEC3F blk: inhibitors of Vif-A3F interaction; HeLa A3F-eYFP + Vif (tagged APOBEC3F with the HIV-1 protein that degrades it), YFP fluorescence increase; Potency, µM (series often up to 46.1 µM); hit rate 0.2% among 390,000; AID 602313; also: nearly all actives have a fitted effect of over 65% in size
#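 HeLa cells stably expressing Vif plus C-terminally eYFP-tagged A3F were seeded, incubated overnight at 37 deg C, dosed with compound, incubated overnight again at 37 deg C. Yellow fluorescence (Ex 488/Em 500-530) reported blocked Vif-mediated A3F-eYFP degradation.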
# VDR inh: blocks the human vitamin D receptor; P11473; VDR-SRC2-3 peptide fluorescence polarization, 2 h; Potency, µM, actives largely listed as inhibitors; hit rate 0.93% among 400,000; AID 504847
#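 Signal is fluorescence polarization, reporting how far test compounds block the interaction of VDR with the SRC2-3 coregulator peptide after a 2 h room-temperature incubation.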
# TSHR antagonist: human thyrotropin receptor antagonism; hit rate 0.2% among 330,000; activity change, negative = inhibition, % at 11.5 µM; TSHR-expressing cells, TSH-stimulated cAMP HTRF, 2 h; stronger effect = lower value;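 active = activity change below a set negative limit, meaning inhibition stronger than a set level, cut at about -70% in these data; inconclusive = activity change between two set negative limits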
#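 Antagonism was scored as loss of TSH-driven cAMP in TSHR cells, stimulated with 4nM TSH (EC80) for 2 hours at 37 deg C and detected by homogeneous HTRF competition immunoassay.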
# PLK1 PBD inh: blocks phosphopeptide binding to human PLK1 polo-box domain | hit rate 2.8% among 360,000 | Potency, µM, usual class: inhibitors | P53350 | Plk1 PBD binding of FITC phosphopeptide, fluorescence polarization; also: series mostly up to about 57 µM; nearly all actives have a fitted effect of over 65% in size
# Vif-APOBEC3G blk: inhibitors of Vif-APOBEC3G interaction; Q9HC16; HeLa A3G-eYFP + Vif (tagged APOBEC3G with the HIV-1 protein that degrades it), YFP fluorescence, overnight; Potency, µM (doses to about 46.1 µM), most hits filed as inhibitors; hit rate 0.076% among 410,000; AID 602310; also: nearly all actives have a fitted effect of over 60% in size
# Target sequence (Q9HC16 whole entry, looked up): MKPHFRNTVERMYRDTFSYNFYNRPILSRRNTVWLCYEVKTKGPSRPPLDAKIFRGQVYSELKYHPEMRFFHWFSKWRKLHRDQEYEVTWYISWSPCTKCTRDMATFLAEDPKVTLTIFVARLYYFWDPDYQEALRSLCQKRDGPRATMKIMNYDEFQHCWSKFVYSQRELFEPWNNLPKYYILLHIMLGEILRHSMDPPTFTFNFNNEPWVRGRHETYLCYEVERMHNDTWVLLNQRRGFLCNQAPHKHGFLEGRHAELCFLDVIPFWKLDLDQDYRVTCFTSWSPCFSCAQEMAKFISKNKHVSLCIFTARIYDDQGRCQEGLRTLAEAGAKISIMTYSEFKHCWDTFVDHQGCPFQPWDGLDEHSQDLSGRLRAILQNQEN
#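 Read-out is eYFP fluorescence (Ex 488/Em 500-530) from Vif-expressing HeLa A3G-eYFP cells; more signal means A3G escaped Vif-mediated degradation. Cells plated overnight, compound pinned in, incubated overnight at 37 deg C.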
# Hits are given with their value; i = inactive; ? = inconclusive; nt = no result shown; ! = repeats disagree. Unless noted, calls follow the shape of the dose curve; as a rule, active = well fitted curve in the direction sought with a large enough effect; inconclusive = small, poorly fitted or top-dose-only effect, or another doubt; inactive = no such curve, though single readings can be large; an effect the other way counts as inactive or inconclusive.
SMILES,Vif-APOBEC3F blk,VDR inh,TSHR antagonist,PLK1 PBD inh,Vif-APOBEC3G blk
CCn1c(=S)[nH]c2cc(C(=O)O)ccc21,nt,nt,i,nt,nt
Cc1ccc2nc(N3C(=O)C(O)=C(C(=O)c4ccco4)C3c3cccs3)sc2c1 (stereo not drawn),i,?,i,27µM,i
Cc1cc[n+](-c2[nH]c(=O)sc2/C=N/N=C(\[O-])c2ccccc2)cc1C,i,i,i,24µM,i
CCS(=O)(=O)N1N=C(c2cccc(NS(C)(=O)=O)c2)CC1c1ccc(C)cc1 (stereo not drawn),11µM,i,i,i,?
C=CCNC(=O)c1oc2ccc(S(=O)(=O)N(CC)CC)cc2c1C,i,i,i,9.5µM,i
CCN(Cc1ccccc1)C(=O)CSc1nc(C)cc(C)c1C#N,i,?,i,21.2µM,i
CC(=O)N1CCc2[nH]c3ccccc3c2C1,i,i,i,i,i
CN(C)c1ccc(/C=c2\[nH]c(=O)/c(=C\c3ccc(N(C)C)cc3)[nH]c2=O)cc1,nt,nt,nt,nt,i
O=C(NCCS(=O)(=O)N1CCN(c2ccccc2)CC1)C(c1ccccc1)c1ccccc1,i,i,nt,nt,i
O=[N+]([O-])c1ccc(-c2cc(-c3ccc(Cl)cc3)n[nH]2)cc1,?,?,i,2.99µM,i
C(=C\c1ccnc2ccccc12)/c1ccc(N(Cc2ccccc2)Cc2ccccc2)cc1,nt,nt,nt,nt,i
CCc1nnc(NC(=O)c2ccc(S(C)(=O)=O)cc2)s1,i,20µM,i,9.5µM,i
Cc1ccc(CN(Cc2cc3cc(C)ccc3[nH]c2=O)Cc2nnnn2Cc2ccccc2)cc1,nt,i,nt,nt,i
Cc1nc(N(C)C)c2sc(=S)n(C)c2n1,i,i,i,i,i
CCOc1ccc(N2C(=O)/C(=C/c3ccco3)N(C)C2=S)cc1,i,i,i,i,i
CCCn1c(=O)c2ccccc2n2c(=S)[nH]nc12,i,i,i,i,i
CCC(NC(=O)Nc1cc(Cl)ccc1OC)c1c(-n2cccc2)sc2c1CCN(C)C2 (stereo not drawn),?,i,nt,nt,?
COc1ccccc1/C=C/C=N/NC(=O)CCC1C(=O)NN=C1C (stereo not drawn),i,i,i,27µM,i
CC(C)(C)n1ncc2c(=O)n(Cc3c(Cl)cccc3Cl)cnc21,nt,nt,nt,nt,i
COc1cccc(CNC(=O)CCNS(=O)(=O)c2ccc(Br)s2)c1,i,?,i,26.7µM,i
CCOC(=O)C(CC)Sc1ccc2nnc(-c3ccc(F)cc3)n2n1 (stereo not drawn),nt,i,nt,nt,i
COCCNC(=O)C1(C(F)(F)F)C/C(=C/CCO)CCCO1 (stereo not drawn),nt,i,nt,nt,i
Cc1ccc(-c2ccc(C3C(C#N)=C(N)Oc4n[nH]c(C)c43)o2)cc1 (stereo not drawn),i,?,i,?,i
Clc1ccc(Cn2cc3c(n2)-c2cc4ccccc4n2C3)cc1,nt,i,nt,nt,i
CCOc1cc(/C=C2\N=C(C)OC2=O)cc(Br)c1OCCc1ccccc1,i,?,i,?,i
SMILES,Vif-APOBEC3F blk,VDR inh,TSHR antagonist,PLK1 PBD inh,Vif-APOBEC3G blk
COc1ccc(CNC(=O)CN2C(=O)COc3ccc(S(=O)(=O)N4CCC(C)CC4)cc32)cc1,i,i,i,30µM,i
CCCN1C(=O)SC(CC(=O)Nc2ccc(C)cc2)C1=O (stereo not drawn),nt,i,i,i,i
CCC(CO)Oc1cc(NCc2ccccc2)c2ncn(C(C)C)c2c1 (stereo not drawn),i,?,i,i,i
COc1ccccc1NS(=O)(=O)c1cc(NC(=O)c2ccc(NC(C)=O)cc2)ccc1N1CCOCC1,i,?,nt,26.7µM,i
COc1ccc(C(=O)CC2SC(N)=NC2=O)cc1 (stereo not drawn),i,i,i,i,i
Cc1cc(O)c2ccccc2c1O,nt,35µM,nt,nt,nt
CC1CC2C3CC(F)C4=CC(=O)C=C[C@@]4(C)[C@@]3(F)C(O)C[C@]2(C)[C@]1(O)C(=O)COC(=O)C(C)(C)C (stereo partly drawn),nt,i,nt,nt,nt
O=C(O)COc1ccc(/C=C/C(=O)c2ccc3ccccc3c2)cc1,i,28µM,i,i,i
O=[N+]([O-])c1ccc(NC(=S)N2CCN(c3ccc(F)cc3)CC2)cc1,i,i,i,i,i
CCOc1ccc(N2C(=O)C(Cl)=C(N3CCOCC3)C2=O)cc1,i,28µM,i,i,i
Cc1cc(C(=O)CCl)c(C)n1-c1ccon1,i,i,i,27µM,i
CCOC(=O)c1c(-c2ccccc2)csc1NC(=O)C1CCCO1 (stereo not drawn),i,i,i,23.8µM,i
N#C/C(=C/c1ccc(C(=O)O)cc1)C(=O)Nc1ccccc1,i,?,i,i,i
COc1ccc(C(=O)Nc2cc(C(C)=O)c(C)oc2=O)cc1,?,i,i,i,i
Cc1cccc(-c2noc(CCCC(=O)NCC3CCCO3)n2)c1 (stereo not drawn),i,i,i,i,i
C=C1C(=O)OC2C[C@@]3(C)CCCC(C)C3=CC12 (stereo partly drawn),nt,40µM,nt,nt,nt
COc1ccc2c(c1)O[C@@H](c1ccc3c(c1)OCO3)[C@H](OC(=O)N[C@H]1CCCc3ccccc31)C2=O,nt,i,nt,nt,nt
COc1ccc(-n2nc(C(=O)N(C)c3cc(Cl)ccc3OC)c3c4ccccc4n(C)c3c2=O)cc1,nt,i,nt,nt,nt
CNc1ccc(/C=C2\COc3ccccc3C2=O)cc1[N+](=O)[O-],i,i,i,i,i
CC(C)[C@@H]1Cc2[nH][nH]c(=O)c2[C@H](c2ccc(F)cc2)O1,nt,nt,nt,24µM,nt
O=S1(=O)CCO[C@H]2CCCC[C@@H]2N1Cc1cccc(F)c1,nt,nt,nt,nt,i
COc1cc(/C=N/NC(=O)Cc2ccc(Br)cc2)cc(OC)c1O,i,i,i,i,i
CC1(C)C(=O)C=C[C@]2(C)C1CC(=O)[C@]1(C)C2CC[C@@]2(C)C(c3ccoc3)OC(=O)C3O[C@@]321 (stereo partly drawn),nt,20µM,nt,nt,nt
Cc1ccc(C(C)C)c(OCc2ccc(C(=O)N/N=C/c3ccc(C(=O)O)cc3)cc2)c1,i,i,i,24µM,i
O=C(NNS(=O)(=O)c1ccccc1[N+](=O)[O-])c1cccc([N+](=O)[O-])c1,i,i,i,17µM,i
SMILES,Vif-APOBEC3F blk,VDR inh,TSHR antagonist,PLK1 PBD inh,Vif-APOBEC3G blk
CCN(CC)S(=O)(=O)c1ccc2oc(C(=O)NCCN3CCOCC3)c(C)c2c1,i,i,i,27µM,i
O=C(NN=Cc1ccc(O)c(O)c1)c1ccccc1,nt,nt,nt,i,i
O=c1[nH]c2ccccc2nc1CCc1ccccc1,i,i,i,27µM,i
O=C1c2ccccc2C(=O)N1CN(C(=O)c1ccccc1)c1ccc(O)cc1,i,i,i,21µM,i
Cc1ccc(S(=O)(=O)N(Cc2cc3ccc(C)cc3[nH]c2=O)c2ccccc2)cc1,i,i,i,34µM,i
CCN(CC)S(=O)(=O)c1cccc(C(=O)N/N=C/c2ccc(O)c(O)c2O)c1,i,i,i,8.44µM,i
COc1ccc2[nH]c3c(=O)n(Cc4ccc(C(=O)N5CCCC5)cc4)c(=S)[nH]c3c2c1,i,?,i,24µM,i
